Experiment [1] relates to Tyrosine-protein kinase ABL1 (Homo sapiens), P00519 [T315I]. To be noted: at 1 µM.
The test system of experiment [2] is Tyrosine-protein kinase ABL1 (Homo sapiens), P00519 [Y253F]. The note with it: at 0.1 µM.
The test system is the same in experiment [3]. The note with it: at 1 µM.
Experiment [4] concerns the target Tyrosine-protein kinase ABL1 (Homo sapiens) (UniProt P00519). The note with it: at 0.1 µM.
For experiment [5] the target is unchanged. The note with it: at 1 µM.
In experiment [6] the target is ALK tyrosine kinase receptor (Homo sapiens) (UniProt Q9UM73). To be noted: at 0.1 µM.
Chain of ALK tyrosine kinase receptor (Homo sapiens) (Q9UM73 19-1620 limits assumed): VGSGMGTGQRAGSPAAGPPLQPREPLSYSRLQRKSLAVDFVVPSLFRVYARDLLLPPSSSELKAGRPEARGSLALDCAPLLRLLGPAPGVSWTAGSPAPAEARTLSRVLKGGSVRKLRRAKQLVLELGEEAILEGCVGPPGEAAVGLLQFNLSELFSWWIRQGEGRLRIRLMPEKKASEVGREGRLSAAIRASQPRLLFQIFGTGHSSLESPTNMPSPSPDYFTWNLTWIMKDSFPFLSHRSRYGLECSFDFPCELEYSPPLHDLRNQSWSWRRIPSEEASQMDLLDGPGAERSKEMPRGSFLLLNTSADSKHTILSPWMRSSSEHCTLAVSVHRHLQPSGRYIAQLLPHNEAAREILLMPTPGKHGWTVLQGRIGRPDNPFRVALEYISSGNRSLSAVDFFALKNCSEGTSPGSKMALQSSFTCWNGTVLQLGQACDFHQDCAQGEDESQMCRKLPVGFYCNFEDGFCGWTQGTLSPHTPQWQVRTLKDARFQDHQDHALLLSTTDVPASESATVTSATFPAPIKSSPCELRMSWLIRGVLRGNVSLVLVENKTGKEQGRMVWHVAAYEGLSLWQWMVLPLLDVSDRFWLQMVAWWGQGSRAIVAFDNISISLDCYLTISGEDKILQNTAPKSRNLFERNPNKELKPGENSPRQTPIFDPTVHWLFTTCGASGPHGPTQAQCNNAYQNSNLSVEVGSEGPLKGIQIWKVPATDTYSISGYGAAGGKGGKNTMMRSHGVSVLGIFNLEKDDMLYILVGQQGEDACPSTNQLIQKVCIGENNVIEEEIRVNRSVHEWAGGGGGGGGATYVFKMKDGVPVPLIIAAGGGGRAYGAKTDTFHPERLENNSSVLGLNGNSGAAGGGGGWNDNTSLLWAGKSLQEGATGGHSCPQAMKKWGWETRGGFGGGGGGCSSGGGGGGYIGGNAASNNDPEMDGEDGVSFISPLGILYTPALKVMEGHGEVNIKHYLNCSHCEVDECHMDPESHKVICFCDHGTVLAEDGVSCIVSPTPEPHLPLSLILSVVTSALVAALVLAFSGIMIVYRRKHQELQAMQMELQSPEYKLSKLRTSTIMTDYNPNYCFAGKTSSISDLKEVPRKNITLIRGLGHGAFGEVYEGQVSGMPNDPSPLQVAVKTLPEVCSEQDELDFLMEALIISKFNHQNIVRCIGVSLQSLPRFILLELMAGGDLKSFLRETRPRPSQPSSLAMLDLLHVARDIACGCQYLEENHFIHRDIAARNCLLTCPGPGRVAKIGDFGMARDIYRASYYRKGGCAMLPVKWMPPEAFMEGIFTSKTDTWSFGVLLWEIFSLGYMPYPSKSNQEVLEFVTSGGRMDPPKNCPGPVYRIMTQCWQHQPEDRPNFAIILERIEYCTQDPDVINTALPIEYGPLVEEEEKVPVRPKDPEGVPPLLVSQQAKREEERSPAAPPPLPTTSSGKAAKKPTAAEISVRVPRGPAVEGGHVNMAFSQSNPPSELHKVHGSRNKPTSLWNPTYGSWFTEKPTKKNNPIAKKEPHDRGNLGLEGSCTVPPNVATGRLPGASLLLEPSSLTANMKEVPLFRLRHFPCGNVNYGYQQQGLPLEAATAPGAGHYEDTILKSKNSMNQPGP
For experiment [7] the target is unchanged. To be noted: at 1 µM.
Experiment [8] addresses Tyrosine-protein kinase ABL2 (Homo sapiens) (UniProt P42684). The note with it: at 0.1 µM.
Experiment [9] has the same target. To be noted: at 1 µM.
In experiment [10] the target is Tyrosine-protein kinase receptor UFO (Homo sapiens) (UniProt P30530). The note with it: at 0.1 µM.
Experiment [11] has the same target. The note with it: at 1 µM.
Experiment [12] deals with Tyrosine-protein kinase Blk (Homo sapiens) (UniProt P51451). The note with it: at 0.1 µM.
Chain of Tyrosine-protein kinase Blk (Homo sapiens) (P51451 2-505 limits assumed): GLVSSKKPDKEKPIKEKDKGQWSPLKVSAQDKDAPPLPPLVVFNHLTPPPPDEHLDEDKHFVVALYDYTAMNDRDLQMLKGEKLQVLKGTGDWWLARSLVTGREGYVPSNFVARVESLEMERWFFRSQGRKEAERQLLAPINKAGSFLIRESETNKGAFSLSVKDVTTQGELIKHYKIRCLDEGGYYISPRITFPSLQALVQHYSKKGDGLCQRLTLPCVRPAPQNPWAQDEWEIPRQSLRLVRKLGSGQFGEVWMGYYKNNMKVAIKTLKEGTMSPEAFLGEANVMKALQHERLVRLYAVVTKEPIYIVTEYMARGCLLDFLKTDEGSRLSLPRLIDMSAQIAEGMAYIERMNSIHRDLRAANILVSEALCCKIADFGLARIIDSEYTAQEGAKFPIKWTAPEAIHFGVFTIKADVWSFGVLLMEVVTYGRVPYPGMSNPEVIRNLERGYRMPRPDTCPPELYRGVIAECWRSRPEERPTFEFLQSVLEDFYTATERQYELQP
The target is the same in experiment [13]. To be noted: at 1 µM.
Experiment [14] concerns the target T1, Cytoplasmic tyrosine-protein kinase BMX (Homo sapiens) (UniProt P51813).
T1 sequence (whole entry): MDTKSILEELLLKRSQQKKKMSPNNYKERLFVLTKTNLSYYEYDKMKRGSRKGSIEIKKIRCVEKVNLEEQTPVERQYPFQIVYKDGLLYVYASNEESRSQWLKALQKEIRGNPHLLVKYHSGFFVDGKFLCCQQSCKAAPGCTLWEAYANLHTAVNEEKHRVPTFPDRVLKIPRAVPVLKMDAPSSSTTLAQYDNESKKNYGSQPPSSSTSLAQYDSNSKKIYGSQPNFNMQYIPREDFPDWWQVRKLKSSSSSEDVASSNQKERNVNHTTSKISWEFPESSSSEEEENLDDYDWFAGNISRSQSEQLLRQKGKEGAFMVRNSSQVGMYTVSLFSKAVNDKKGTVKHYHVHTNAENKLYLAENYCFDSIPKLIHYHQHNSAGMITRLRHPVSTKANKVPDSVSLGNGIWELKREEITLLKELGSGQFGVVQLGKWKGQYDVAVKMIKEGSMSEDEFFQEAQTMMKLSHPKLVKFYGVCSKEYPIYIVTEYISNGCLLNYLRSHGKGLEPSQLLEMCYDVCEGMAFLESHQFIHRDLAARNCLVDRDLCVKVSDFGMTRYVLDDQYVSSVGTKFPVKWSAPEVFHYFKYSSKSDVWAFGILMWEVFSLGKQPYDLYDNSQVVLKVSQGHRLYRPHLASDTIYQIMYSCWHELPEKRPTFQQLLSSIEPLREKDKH
The note with it: at 0.1 µM.

Experiment [15] deals with T1, Cytoplasmic tyrosine-protein kinase BMX (Homo sapiens). The note with it: at 1 µM.
The target of experiment [16] is Protein-tyrosine kinase 6 (Homo sapiens) (UniProt Q13882). The note with it: at 0.1 µM.
Chain of Protein-tyrosine kinase 6 (Homo sapiens) (Q13882 whole entry, looked up): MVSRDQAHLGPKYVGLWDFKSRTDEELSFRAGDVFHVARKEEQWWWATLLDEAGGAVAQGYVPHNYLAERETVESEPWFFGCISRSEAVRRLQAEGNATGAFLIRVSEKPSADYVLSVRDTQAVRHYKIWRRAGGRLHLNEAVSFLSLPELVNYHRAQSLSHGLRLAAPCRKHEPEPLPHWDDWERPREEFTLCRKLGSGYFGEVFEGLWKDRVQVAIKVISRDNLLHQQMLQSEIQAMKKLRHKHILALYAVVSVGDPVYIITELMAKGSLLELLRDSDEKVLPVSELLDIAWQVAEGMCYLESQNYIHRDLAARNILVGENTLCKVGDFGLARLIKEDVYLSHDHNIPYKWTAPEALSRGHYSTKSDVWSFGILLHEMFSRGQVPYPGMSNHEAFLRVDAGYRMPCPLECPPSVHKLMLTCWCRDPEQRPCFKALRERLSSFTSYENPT
Experiment [17] has the same target. To be noted: at 1 µM.
For experiment [18], the target named is Tyrosine-protein kinase BTK (Homo sapiens) (UniProt Q06187). To be noted: at 0.1 µM.
Chain of Tyrosine-protein kinase BTK (Homo sapiens) (Q06187 whole entry): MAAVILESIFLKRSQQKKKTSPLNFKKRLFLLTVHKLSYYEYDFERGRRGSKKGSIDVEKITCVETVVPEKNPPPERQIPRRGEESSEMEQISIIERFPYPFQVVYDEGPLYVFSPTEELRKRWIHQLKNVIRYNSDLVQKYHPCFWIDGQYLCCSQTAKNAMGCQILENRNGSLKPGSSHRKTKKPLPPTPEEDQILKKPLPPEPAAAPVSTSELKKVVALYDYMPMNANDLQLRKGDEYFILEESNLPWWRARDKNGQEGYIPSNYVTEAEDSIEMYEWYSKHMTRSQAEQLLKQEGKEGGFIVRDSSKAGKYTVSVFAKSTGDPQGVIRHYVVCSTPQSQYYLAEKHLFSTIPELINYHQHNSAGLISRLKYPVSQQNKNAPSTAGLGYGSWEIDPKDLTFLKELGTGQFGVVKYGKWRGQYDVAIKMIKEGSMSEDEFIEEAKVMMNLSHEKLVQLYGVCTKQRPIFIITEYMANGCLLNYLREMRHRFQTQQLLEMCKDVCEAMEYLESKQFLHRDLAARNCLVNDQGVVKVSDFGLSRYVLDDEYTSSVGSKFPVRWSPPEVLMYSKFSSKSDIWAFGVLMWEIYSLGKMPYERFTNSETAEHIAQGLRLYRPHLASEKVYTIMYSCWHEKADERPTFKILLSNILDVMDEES
Experiment [19] has the same target. The note with it: at 1 µM.
Experiment [20] deals with Tyrosine-protein kinase CSK (Homo sapiens) (UniProt P41240). The note with it: at 0.1 µM.
Chain of Tyrosine-protein kinase CSK (Homo sapiens) (P41240 2-450 limits assumed): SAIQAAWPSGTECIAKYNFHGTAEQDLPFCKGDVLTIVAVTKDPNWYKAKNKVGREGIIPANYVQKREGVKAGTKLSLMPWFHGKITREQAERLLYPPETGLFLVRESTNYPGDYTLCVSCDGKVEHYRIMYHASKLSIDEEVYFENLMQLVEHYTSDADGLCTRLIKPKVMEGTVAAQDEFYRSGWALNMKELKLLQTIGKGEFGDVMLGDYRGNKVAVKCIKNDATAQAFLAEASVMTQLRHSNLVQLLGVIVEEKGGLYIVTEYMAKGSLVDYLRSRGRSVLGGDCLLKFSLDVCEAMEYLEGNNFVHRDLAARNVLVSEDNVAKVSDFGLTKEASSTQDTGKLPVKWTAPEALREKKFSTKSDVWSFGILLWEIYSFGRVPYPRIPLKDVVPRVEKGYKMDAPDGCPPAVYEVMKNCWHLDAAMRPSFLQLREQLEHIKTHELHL

The text below walks through data of ChEMBL document CHEMBL1961873, “Compounds: GSK PKIS; Assays: Nanosyn kinase panel” (2012).

Chain of Tyrosine-protein kinase ABL2 (Homo sapiens) (P42684 whole entry): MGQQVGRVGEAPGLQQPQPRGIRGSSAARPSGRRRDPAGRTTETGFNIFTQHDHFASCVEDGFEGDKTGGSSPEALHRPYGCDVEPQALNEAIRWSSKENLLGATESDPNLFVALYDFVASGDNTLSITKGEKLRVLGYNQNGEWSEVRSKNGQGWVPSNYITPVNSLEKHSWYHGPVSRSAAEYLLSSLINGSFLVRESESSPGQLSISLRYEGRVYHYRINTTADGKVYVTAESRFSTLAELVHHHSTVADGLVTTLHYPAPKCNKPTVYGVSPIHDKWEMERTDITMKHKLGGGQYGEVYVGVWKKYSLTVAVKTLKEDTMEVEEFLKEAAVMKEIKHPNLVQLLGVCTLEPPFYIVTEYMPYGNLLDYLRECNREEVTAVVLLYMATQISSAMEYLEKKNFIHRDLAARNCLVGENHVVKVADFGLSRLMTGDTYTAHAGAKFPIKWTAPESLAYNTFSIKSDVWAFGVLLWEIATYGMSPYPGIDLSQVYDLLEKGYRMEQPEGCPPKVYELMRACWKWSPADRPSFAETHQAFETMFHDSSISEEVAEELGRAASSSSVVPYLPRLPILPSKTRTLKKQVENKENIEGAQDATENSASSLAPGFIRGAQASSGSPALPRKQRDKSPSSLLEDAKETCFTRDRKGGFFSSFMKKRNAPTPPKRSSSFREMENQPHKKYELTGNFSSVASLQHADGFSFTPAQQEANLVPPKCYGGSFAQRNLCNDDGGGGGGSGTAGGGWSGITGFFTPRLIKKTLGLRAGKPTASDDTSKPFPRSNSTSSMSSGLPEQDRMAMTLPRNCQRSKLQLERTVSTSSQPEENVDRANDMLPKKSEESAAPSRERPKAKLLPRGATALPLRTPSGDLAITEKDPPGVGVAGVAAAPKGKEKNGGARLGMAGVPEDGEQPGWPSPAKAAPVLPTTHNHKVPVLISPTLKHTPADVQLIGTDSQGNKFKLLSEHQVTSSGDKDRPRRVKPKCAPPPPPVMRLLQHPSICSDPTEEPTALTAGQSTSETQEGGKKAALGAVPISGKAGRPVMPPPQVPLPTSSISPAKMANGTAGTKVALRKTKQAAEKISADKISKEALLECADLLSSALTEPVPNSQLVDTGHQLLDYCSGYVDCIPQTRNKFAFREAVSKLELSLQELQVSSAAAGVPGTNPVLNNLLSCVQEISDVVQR

As to `O=C1NC(=O)C(N2CCc3ccccc32)=C1c1ccc(Cl)cc1`, the inhibition worked out at 1.87% in experiment [1]; 6.01% in [2]; 5.27% in experiment [3]; 4.41% in experiment [4]; 7.9% in experiment [5]; 3.63% in experiment [6]. Moreover, the inhibition is 4.31% in experiment [7]; 4.83% in experiment [8]; 8.28% in [9]; -4.63% in experiment [10]; -2.89% in [11]; 2.66% in [12]. The inhibition in experiment [13] was 4.59%; in [14] it was -0.48%; in experiment [15], 5.82%; in [16], 4.84%; in experiment [17], 4.71%; in [18] it was 0.29%. Also, the results for the inhibition in experiment [19] and in [20] were 0.58% and 3.38%, respectively.
For the molecule `NC(=O)c1cccc(Nc2nccc(Nc3cccc4[nH]ncc34)n2)c1`, the inhibition is 25.4% in [1]; 84.1% in experiment [2]; 98.5% in experiment [3]; 70.2% in experiment [4]; 84.9% in [5]; -0.3% in experiment [6]. The inhibition in experiment [7] came to 15.4%; in experiment [8], 69.1%; in experiment [9], 88.6%; in [10], 4.05%; in [11], 7.82%; in [12] it was 9.56%. The inhibition in experiment [13] came to 66.3%; in experiment [14] it was 21.6%; in experiment [15], 73.8%; in [16], 68.6%; in [17] it was 99.7%; in [18] it was 3.23%. Further, the inhibition was 19.9% in [19] and -2.2% in [20].
As to `COc1cc2ncn(-c3cc(OCc4ccccc4C(F)(F)F)c(C(N)=O)s3)c2cc1OC`, the inhibition in [1] was 14%; in experiment [2], 5.48%; in experiment [3], 19.4%; in experiment [4], 2.17%; in experiment [5], 17.9%; in [6], 0.14%. Moreover, the inhibition in experiment [7] was 5.04%; in experiment [8] it was 2.15%; in [9], 13.2%; in [10], -8.08%; in [11], -1.95%; in experiment [12] it was 1.67%. Also, the inhibition in experiment [13] is 17.8%; in [14], 4.67%; in [15], 8.1%; in experiment [16], 3.25%; in experiment [17] it was 5.16%; in [18], -3.7%. For the same molecule, the inhibition in experiment [19] is -1.82%; in experiment [20], 3.11%.
Regarding `Nc1nc(-c2ccc3c(c2)C(=Cc2cc(Br)c(O)c(Br)c2)C(=O)N3)cs1`, the inhibition in [1] is 1.95%; in [2], -2.03%; in experiment [3] it was 7.8%; in experiment [4], 0.56%; in experiment [5], 12.7%; in [6] it was -1.31%. The inhibition is 1.3% in experiment [7]; 0.45% in experiment [8]; 9.86% in experiment [9]; 0.81% in [10]; 2.96% in [11]; -4.1% in [12]. Moreover, the inhibition in experiment [13] is 5.56%; in [14], -0.96%; in experiment [15], -0.09%; in experiment [16], -1.42%; in experiment [17], 0.1%; in experiment [18], -1.45%. The results for the inhibition in experiment [19] and in experiment [20] were -0.23% and -4.69%, respectively.
On to `Cc1ccc(NC(=O)c2ccnc(N3CCCC3)c2)cc1-c1ccc(C(=O)NCC2CC2)cc1`, for which the inhibition in experiment [1] is 2.61%; in [2], 2.64%; in [3], 3.85%; in experiment [4], -0.85%; in [5], 4.81%; in [6] it was 0.36%. The inhibition in [7] was 5.33%; in experiment [8] it was -0.85%; in experiment [9], 7.46%; in [10], -7.11%; in [11], 1.21%; in experiment [12] it was -1.39%. The inhibition in experiment [13] was -0.22%; in experiment [14] it was 2.83%; in experiment [15], 4.79%; in experiment [16], 4.19%; in experiment [17], 3.04%; in experiment [18] it was -3.6%. Besides, the inhibition is -2.42% in [19] and 2.53% in experiment [20].
On to `Nc1ncnc2occ(-c3ccc(NC(=O)Nc4cc(C(F)(F)F)cc(C(F)(F)F)c4)cc3)c12`, for which the inhibition in experiment [1] came out at 83.3%; in experiment [2], 9.88%; in [3], 42.3%; in experiment [4], 3.94%; in experiment [5], 43.5%; in experiment [6], 2.49%. Moreover, the inhibition in experiment [7] was 10.8%; in experiment [8] it was 6.22%; in [9] it was 48.9%; in [10], -0.91%; in [11], 22.1%; in [12], 2.66%. Also, the inhibition in [13] turned out to be 36.5%; in [14], 4.42%; in experiment [15], 49.9%; in experiment [16], 1.52%; in experiment [17], 2.35%; in experiment [18], 2.44%. For the same molecule, the values for the inhibition in experiment [19] and in [20] were 9.01% and 3.53%, respectively.
As to `COc1cc2c(cc1Nc1nc(N3CCc4ccccc43)c3cc[nH]c3n1)N(C(=O)CN(C)C)CC2`, the inhibition in [1] is -1.44%; in experiment [2], 1.21%; in [3], 3.71%; in [4] it was 2.76%; in experiment [5] it was 7.27%; in experiment [6], 90%. In addition, the inhibition turned out to be 85.3% in experiment [7]; 2.02% in [8]; 5.11% in [9]; 3.85% in experiment [10]; 21.4% in experiment [11]; 0.59% in experiment [12]. Further, the inhibition in experiment [13] is 4.28%; in [14] it was -0.34%; in experiment [15], 4.16%; in experiment [16] it was 1.24%; in [17], 0.03%; in experiment [18], 1.01%. Besides, the inhibition in experiment [19] came out at 2.65%; in experiment [20], 3.07%.
As to `CC1=C(C(=O)Nc2ccc3[nH]ncc3c2)C(c2ccc(F)cc2)NC(=O)N1` (stereo not given), the inhibition in experiment [1] amounted to 2.66%; in experiment [2], 1.48%; in experiment [3], 5.27%; in experiment [4] it was 3.51%; in experiment [5], 8.74%; in experiment [6], 0.35%. Moreover, the inhibition in experiment [7] is 3.89%; in experiment [8] it was 2.2%; in [9], 19.7%; in experiment [10] it was -2.41%; in experiment [11], -2.9%; in [12] it was 0.5%. Also, the inhibition in experiment [13] was 3.91%; in [14], -3.23%; in experiment [15], 1.24%; in experiment [16], 1.78%; in experiment [17], 5.55%; in experiment [18], -0.15%. Moreover, the inhibition in [19] was -1.83%; in experiment [20], 0.78%.
Take `CN(C)c1cc2c(Nc3ccc4nc(Cc5ccccc5)[nH]c4c3)ncnc2cn1`: the inhibition in experiment [1] was 4.5%; in experiment [2] it was 4.02%; in experiment [3], 6.17%; in experiment [4], 5.47%; in experiment [5], 9.51%; in experiment [6] it was 4.99%. Moreover, the inhibition in [7] is 4.24%; in [8], 4.28%; in experiment [9] it was 7.06%; in experiment [10], -8.08%; in [11] it was -3.19%; in experiment [12] it was 5.31%. Moreover, the inhibition was determined as 26.3% in experiment [13]; 1.17% in experiment [14]; 21.5% in experiment [15]; 4.68% in experiment [16]; 6.35% in [17]; 1.64% in [18]. Besides, the inhibition in experiment [19] was determined as 4.82%; in experiment [20], 17.4%.
As for `O=C1NC(=O)C(c2cccc(Cl)c2)=C1Nc1ccc(O)c(Cl)c1`, the inhibition is -0.11% in [1]; -0.8% in [2]; 2.65% in experiment [3]; 2.51% in [4]; 7.89% in experiment [5]; 0.73% in [6]. Moreover, the inhibition in [7] was 4.45%; in experiment [8] it was 2.29%; in experiment [9] it was 8.28%; in [10] it was 0.38%; in [11], -0.83%; in [12], 0.13%. Moreover, the inhibition in experiment [13] is 5.96%; in experiment [14] it was 4.05%; in experiment [15], 1.46%; in experiment [16], -2.09%; in experiment [17], -2.04%; in experiment [18], -0.33%. For the same molecule, the results for the inhibition in experiment [19] and in experiment [20] were 1.57% and 0.82%, respectively.
Consider `COc1ccccc1Nc1ncc(-c2ccccc2)o1`, for which the inhibition in [1] was 5.84%; in [2] it was 4.71%; in experiment [3], 13.7%; in experiment [4], 8.63%; in experiment [5], 14.1%; in experiment [6], 4.54%. The inhibition in experiment [7] is 9.47%; in experiment [8], 7.08%; in experiment [9], 11.2%; in [10] it was -6.45%; in experiment [11] it was -5.15%; in experiment [12] it was 4.5%. Moreover, the inhibition amounted to 5.8% in experiment [13]; 4.01% in experiment [14]; 6.53% in experiment [15]; 2.03% in experiment [16]; 6.6% in [17]; 0.53% in experiment [18]. The inhibition in experiment [19] was found to be 3.39%; in experiment [20], 2.72%.
